Experimental data: PubChem BioAssay (Tox21)
Inconclusive results are not listed. A call without a number means that no potency is given here. A number with no mark means an inactive call. Activity calls are given as the source filed them. Calls follow the shape of the dose curve; as a rule, active = well fitted curve in the direction sought with a large enough effect in the repeat runs; inconclusive = weak or mixed curves; inactive = no such curve, though single readings can be large; an effect the other way counts as inactive or inconclusive.

Columns and labels:
[1] = target: Voltage-gated inwardly rectifying potassium channel KCNH2 (Homo sapiens) (UniProt Q12809); assay: Human Ether-a-go-go-Related Gene (hERG) channel small molecule antagonists: fluorescence cell-based qHTS assay (AID 1671200);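 as to activity change, negative = inhibition: hERG-expressing U2OS cells given a thallium stimulus after FluxOR II dye loading; series mostly up to about 77 µM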
Chain of Voltage-gated inwardly rectifying potassium channel KCNH2 (Homo sapiens) (Q12809 whole entry, looked up): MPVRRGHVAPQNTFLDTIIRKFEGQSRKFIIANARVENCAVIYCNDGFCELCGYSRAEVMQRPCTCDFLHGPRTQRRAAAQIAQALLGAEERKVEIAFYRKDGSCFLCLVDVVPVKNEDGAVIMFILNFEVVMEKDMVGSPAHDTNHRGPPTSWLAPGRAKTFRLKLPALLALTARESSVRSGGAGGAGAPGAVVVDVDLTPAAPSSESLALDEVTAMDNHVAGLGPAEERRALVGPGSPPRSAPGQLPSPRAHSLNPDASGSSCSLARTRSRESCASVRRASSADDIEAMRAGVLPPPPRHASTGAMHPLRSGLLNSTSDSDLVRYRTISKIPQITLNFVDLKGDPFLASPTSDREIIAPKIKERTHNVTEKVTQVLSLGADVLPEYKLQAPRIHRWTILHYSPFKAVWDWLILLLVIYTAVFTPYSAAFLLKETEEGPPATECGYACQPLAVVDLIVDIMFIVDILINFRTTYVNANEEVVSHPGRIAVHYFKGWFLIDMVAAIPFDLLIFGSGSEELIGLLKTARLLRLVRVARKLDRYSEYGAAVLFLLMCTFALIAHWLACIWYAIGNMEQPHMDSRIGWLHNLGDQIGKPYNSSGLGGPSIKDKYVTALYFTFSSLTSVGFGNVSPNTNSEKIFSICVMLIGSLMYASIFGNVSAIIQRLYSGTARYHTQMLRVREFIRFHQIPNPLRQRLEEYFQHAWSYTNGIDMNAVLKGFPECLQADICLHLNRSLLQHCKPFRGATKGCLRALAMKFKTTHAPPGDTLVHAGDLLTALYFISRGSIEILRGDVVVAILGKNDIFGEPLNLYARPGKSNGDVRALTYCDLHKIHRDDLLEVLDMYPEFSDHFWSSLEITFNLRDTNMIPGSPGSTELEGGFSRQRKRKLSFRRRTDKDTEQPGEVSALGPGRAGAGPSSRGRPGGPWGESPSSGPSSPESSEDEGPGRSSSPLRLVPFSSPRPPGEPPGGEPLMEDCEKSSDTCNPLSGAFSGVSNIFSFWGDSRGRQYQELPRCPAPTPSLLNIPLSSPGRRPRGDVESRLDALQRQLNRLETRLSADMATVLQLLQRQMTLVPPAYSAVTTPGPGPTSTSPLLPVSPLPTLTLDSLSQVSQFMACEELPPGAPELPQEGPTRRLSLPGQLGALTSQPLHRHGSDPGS
In short: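 First, 1000 cells per well are seeded and cultured overnight at 37 C. Next, FluxOR II dye is loaded for 1 h at room temperature, protected from light. After 10 more minutes, stimulus is added and fluorescence is read.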

[2] = target: Cytochrome P450 3A4 (Homo sapiens) (UniProt P08684); assay: Cytochrome P450 Family 3 Subfamily A Member 4 (CYP3A4) small molecule antagonists: luciferase reporter qHTS assay (AID 1671201); as to activity change, negative = inhibition: series mostly up to about 120 µM
Chain of Cytochrome P450 3A4 (Homo sapiens) (P08684 whole entry, looked up): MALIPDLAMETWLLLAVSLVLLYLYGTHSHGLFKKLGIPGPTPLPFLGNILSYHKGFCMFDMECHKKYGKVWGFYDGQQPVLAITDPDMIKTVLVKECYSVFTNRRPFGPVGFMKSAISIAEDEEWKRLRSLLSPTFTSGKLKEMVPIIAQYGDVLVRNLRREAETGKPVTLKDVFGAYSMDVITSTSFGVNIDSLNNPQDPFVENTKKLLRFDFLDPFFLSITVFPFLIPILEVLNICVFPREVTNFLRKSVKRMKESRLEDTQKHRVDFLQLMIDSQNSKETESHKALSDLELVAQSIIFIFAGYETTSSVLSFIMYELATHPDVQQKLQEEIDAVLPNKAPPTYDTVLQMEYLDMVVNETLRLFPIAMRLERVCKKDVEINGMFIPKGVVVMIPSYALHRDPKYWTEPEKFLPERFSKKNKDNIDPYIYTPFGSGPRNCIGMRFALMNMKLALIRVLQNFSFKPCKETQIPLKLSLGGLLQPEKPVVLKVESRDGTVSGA
In short: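 Enzyme and proluciferin substrate are mixed with test chemicals for 10 min, then NADPH regeneration system drives turnover for 1 h at room temperature. A detection reagent halts the reaction; luminescence after 20 min gives relative activity.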
Also: nearly all actives have a fitted effect of over 50% in size.
Potency is read from the fitted curve at half-maximal effect.

CN(C)c1ccc(N=Nc2ccccc2C(=O)O)cc1
Potency [1]: inactive | Potency [2]: inactive

CCOC(=O)COc1ccc(C)cc1
Potency [1]: inactive | Potency [2]: inactive

CCCCCCOc1ccc(O)cc1
Potency [1]: inactive

O=C1NC2CCCCN2C12CCN(CCCN1c3ccccc3CCc3ccc(Cl)cc31)CC2 (centres undefined)
Potency [1]: 0.756 µM (active) | Potency [2]: inactive

O=C1OC(=O)c2cccc3cccc1c23
Potency [1]: inactive | Potency [2]: inactive

CC(C)(C)c1n[nH]c(=O)n(N)c1=O
Potency [1]: inactive | Potency [2]: inactive

Nc1ccc2cc3ccc(N)cc3nc2c1
Potency [1]: inactive | Potency [2]: 3.99 µM (active)

O=Nc1ccc(NO)cc1
Potency [1]: inactive

OCCCS
Potency [1]: inactive | Potency [2]: inactive

CS(C)(=O)=O
Potency [1]: inactive | Potency [2]: inactive

NC(=O)C(=O)N/N=C/c1ccc([N+](=O)[O-])o1
Potency [1]: inactive | Potency [2]: inactive

Cc1cc(=O)[nH]c(=O)[nH]1
Potency [1]: inactive

O=S(=O)(O)CCCN1CCOCC1
Potency [1]: inactive | Potency [2]: inactive

COc1cc(C=C2CCC/C(=C\c3ccc(O)c(OC)c3)C2=O)ccc1O
Potency [1]: inactive

CC1(C)C(=O)N(Br)C(=O)N1Br
Potency [1]: inactive | Potency [2]: inactive

CC(O)C#CC(C)O (centres undefined)
Potency [1]: inactive | Potency [2]: inactive

CC=O
Potency [1]: 4.57 µM (active) | Potency [2]: inactive

CCCC(O)C(O)CO (centres undefined)
Potency [1]: inactive

C=CC(C)C#N (centres undefined)
Potency [1]: inactive | Potency [2]: inactive

COC(=O)CC#N
Potency [1]: inactive

CCCCCCCCCCCCCOP(=O)(O)O
Potency [1]: inactive | Potency [2]: inactive

Cc1cccc(N(C)C)c1
Potency [1]: inactive | Potency [2]: inactive

CCCCCCCCCCCCCCCC
Potency [1]: inactive | Potency [2]: inactive

CC(C)C(=O)OCc1ccccc1
Potency [1]: inactive | Potency [2]: inactive

Cc1ccc(N)cc1O
Potency [1]: inactive

COc1nccnc1CC(C)C
Potency [1]: inactive | Potency [2]: inactive

O=C1Nc2ccc(Cl)cc2[C@@](C#CC2CC2)(C(F)(F)F)O1
Potency [1]: inactive | Potency [2]: inactive

CCCCN(CCCC)CCC(O)c1cc2c(Cl)cc(Cl)cc2c2cc(C(F)(F)F)ccc12 (centres undefined)
Potency [1]: 1.07 µM (active)

OCCCCl
Potency [1]: inactive | Potency [2]: inactive

CCc1c(Br)c(Br)c(Br)c(Br)c1Br
Potency [1]: inactive | Potency [2]: inactive

SCCCCCCCCS
Potency [1]: inactive | Potency [2]: inactive

CC(C)(C)c1cc(/C=C2\SC(=N)NC2=O)cc(C(C)(C)C)c1O
Potency [1]: inactive | Potency [2]: 11.2 µM (active)

Brc1ccccn1
Potency [1]: inactive | Potency [2]: inactive

CCC(C)(C)c1cc(O)c(C(C)(C)CC)cc1O
Potency [1]: inactive | Potency [2]: inactive

Clc1cc(Cl)c(-c2c(Cl)c(Cl)cc(Cl)c2Cl)cc1Cl
Potency [1]: inactive

C=C/C=C/C=C/CCCCC
activity change, negative = inhibition [1]: -12.1% [at 15.8 µM]

Brc1ccccc1-c1ccccc1
Potency [1]: 31.4 µM (active) | Potency [2]: inactive

ClC/C=C\CCl
Potency [1]: inactive | Potency [2]: inactive

Cc1cc(Nc2ccc(O)cc2)ccc1N
Potency [1]: inactive | Potency [2]: 7.93 µM (active)

CC(COC(=O)c1ccccc1)OC(=O)c1ccccc1 (centres undefined)
Potency [1]: 43.6 µM (active) | Potency [2]: inactive

CC1CCCCC1
Potency [1]: inactive | Potency [2]: inactive

CCCCCCC(C)OC(=O)COc1nc(F)c(Cl)c(N)c1Cl (centres undefined)
Potency [1]: 38.9 µM (active) | Potency [2]: 7.96 µM (active)

CCN(CC)CCNc1ccc(CO)c2sc3ccccc3c(=O)c12
Potency [1]: 10.7 µM (active) | Potency [2]: inactive

CCOC(=O)CC(C)O (centres undefined)
Potency [1]: inactive | Potency [2]: inactive

CCCCCCCC/C=C/CCCOC(C)=O
Potency [1]: inactive | Potency [2]: inactive

CCN(CC)CCCN(c1ccccc1)C1Cc2ccccc2C1
Potency [1]: 2.13 µM (active) | Potency [2]: inactive

Cn1cnc2ncnc(N)c21
Potency [1]: inactive | Potency [2]: inactive

CCOC(/C=C(\C)CCC=C(C)C)OCC
Potency [1]: inactive | Potency [2]: inactive

COC(=O)CC(C)CCC=C(C)C (centres undefined)
Potency [1]: inactive | Potency [2]: inactive

CCCCCCS
Potency [1]: inactive | Potency [2]: inactive

CC(=O)Oc1ccc(C2(c3ccc(OC(C)=O)cc3)Oc3ccccc3NC2=O)cc1
Potency [1]: inactive | Potency [2]: inactive

C(=C/c1ccccc1)/c1ccccc1
Potency [1]: inactive | Potency [2]: inactive

CC(C)CCOCCC(C)C
Potency [1]: inactive | Potency [2]: inactive

O=Cc1ccc(F)cc1
Potency [1]: inactive | Potency [2]: inactive

c1cc(OCC2CO2)cc(OCC2CO2)c1 (centres undefined)
Potency [1]: inactive | Potency [2]: 35.3 µM (active)

CCOCOCC
Potency [1]: inactive | Potency [2]: inactive

N#CSCSc1nc2ccccc2s1
Potency [1]: inactive | Potency [2]: inactive

O=C(Nc1ccc(Cl)cc1)Nc1ccc(Cl)c(C(F)(F)F)c1
Potency [1]: inactive | Potency [2]: inactive

C=CC(=C)CC/C=C(\C)CCC=C(C)C
activity change, negative = inhibition [1]: -2.72% [at 15.8 µM] | Potency [2]: 16.9 µM (active)

CCC(C)C(=O)OC (centres undefined)
Potency [1]: inactive | Potency [2]: inactive

CC1=CP(=O)(c2ccccc2)CC1 (centres undefined)
Potency [1]: inactive | Potency [2]: inactive

CCCCCCCCCCCCCCCCCO
activity change, negative = inhibition [1]: 5.95% [at 15.8 µM] | activity change, negative = inhibition [2]: 7.87% [at 23.6 µM]
